Active and inactive are the calls of the source.
Columns and labels:
Albumin (Bos taurus) = Albumin (Bos taurus) (UniProt P02769); assay: compounds binding labelled BSA control protein – biochemical, small-molecule microarray, Alexa647 label, 635/667 nm fluorescence, artefact control for SMM control protein annotation, profiling panel (AID 1118); conditions: BSA-A647 binding, fluorescence 635 nm, higher = more signal;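 further: score merges 667 nm emission intensity and signal-to-noise per printed compound spot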
Chain of Albumin (Bos taurus) (P02769 whole entry, looked up): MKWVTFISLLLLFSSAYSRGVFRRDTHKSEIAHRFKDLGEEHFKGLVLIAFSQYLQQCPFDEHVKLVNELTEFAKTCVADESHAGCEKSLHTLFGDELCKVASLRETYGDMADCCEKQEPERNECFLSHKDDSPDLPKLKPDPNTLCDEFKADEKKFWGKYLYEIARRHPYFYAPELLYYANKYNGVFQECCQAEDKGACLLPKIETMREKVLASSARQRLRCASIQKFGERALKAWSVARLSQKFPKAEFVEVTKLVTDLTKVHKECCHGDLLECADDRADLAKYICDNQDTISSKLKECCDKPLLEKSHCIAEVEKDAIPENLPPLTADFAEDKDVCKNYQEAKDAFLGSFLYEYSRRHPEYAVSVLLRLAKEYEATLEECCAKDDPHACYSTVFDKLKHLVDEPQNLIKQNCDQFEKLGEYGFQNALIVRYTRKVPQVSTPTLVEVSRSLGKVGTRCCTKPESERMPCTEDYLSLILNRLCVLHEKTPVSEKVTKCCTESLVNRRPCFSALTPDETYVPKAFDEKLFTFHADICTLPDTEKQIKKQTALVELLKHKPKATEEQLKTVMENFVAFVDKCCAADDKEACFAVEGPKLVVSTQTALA

[1] = probe aXIP binding to arrayed compounds – biochemical, NeuroSMM set, 635/667 nm fluorescence, primary screen (AID 1119); conditions: small-molecule microarray, higher = more signal, called active from +8 up or from −8 down;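 further: probe is the protein aXip251-270 applied at 1 µg/mL to compound-printed slides; binding of probe to printed compounds measured as 667 nm fluorescence plus signal to noise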
[2] = probe aNOTCH3 binding on compound microarray – biochemical, small-molecule microarray, 635/667 nm fluorescence, primary screen (AID 1120); conditions: higher = more signal;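 further: probe is a biotin-tagged antibody raised against NOTCH3 rather than NOTCH3 protein; score merges spot fluorescence near 667 nm with spot signal to noise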
[3] = probe aNOTCH2 binding on compound microarray – biochemical, small-molecule microarray, 635/667 nm fluorescence, primary screen (AID 1121); conditions: higher = more signal;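 further: score merges feature fluorescence read at 667 nm with its signal to noise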
[4] = target: Carbonic anhydrase 2 (Homo sapiens) (UniProt P00918); assay: compounds binding carbonic anhydrase 2 – biochemical, small-molecule microarray, Alexa647-labelled CAII, profiling panel (AID 1122); conditions: CAII-A647 binding fluorescence, higher = more signal
[5] = COS7 lysate on small-molecule microarray, probe aHis, 635 nm (AID 1123); conditions: COS7 cell lysate, fluorescence, higher = more signal;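 further: z-score combines 667nm fluorescence intensity with signal-to-noise per printed compound spot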
[6] = probe aLAP1 signal on lysate-treated microarray – cell lysate, small-molecule microarray, COS7 lysate, primary screen (AID 1124); conditions: probe aLAP1, fluorescence, higher = more signal;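 further: lysate comes from COS7 cells expressing LAP1 and is applied at 0.3 µg/mL; score merges spot fluorescence near 667 nm with signal-to-noise over triplicate slides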
Sam68 (KHDRBS1) = assay: compounds binding KHDRBS1 protein – biochemical, small-molecule microarray, 635 nm fluorescence, primary screen (AID 1125); conditions: higher = more signal;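 further: score merges 667 nm channel intensity with signal to noise over triplicate slides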
[7] = system: Chordin-like protein 2 (CHRDL2); assay: compounds binding chordin-like 2 – biochemical, small-molecule microarray, 635 nm fluorescence, primary screen (AID 1126); conditions: fluorescence 635 nm, higher = more signal;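 further: printed compound slides probed with Chrdl2 protein at 4 µg/mL for 1 h at 4 C; score merges 667 nm emission intensity with signal to noise over three replicate slides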
[8] = target: Concanavalin-A (Canavalia ensiformis) (UniProt P02866); assay: compounds binding concanavalin A lectin – biochemical, small-molecule microarray, Alexa647 label, 635 nm, artefact control for SMM control protein annotation, primary screen (AID 1127); conditions: ConA-A647 binding fluorescence, higher = more signal;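 further: z combines 667 nm emission intensity with signal-to-noise across three replicate slides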
Chain of Concanavalin-A (Canavalia ensiformis) (P02866 whole entry, looked up): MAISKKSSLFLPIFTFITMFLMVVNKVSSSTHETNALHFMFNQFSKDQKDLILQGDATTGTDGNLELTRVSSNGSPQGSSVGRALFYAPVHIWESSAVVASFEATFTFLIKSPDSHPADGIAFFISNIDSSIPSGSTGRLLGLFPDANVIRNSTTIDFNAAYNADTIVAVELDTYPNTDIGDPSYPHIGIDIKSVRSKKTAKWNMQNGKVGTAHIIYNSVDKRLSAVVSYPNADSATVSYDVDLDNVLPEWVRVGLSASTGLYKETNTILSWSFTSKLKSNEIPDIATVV

[9] = compounds binding Alexa647 anti-His antibody – biochemical, small-molecule microarray, 635 nm fluorescence, artefact control for SMM control protein annotation, primary screen (AID 1128); conditions: higher = more signal;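 further: score merges feature fluorescence with signal-to-noise for each printed compound spot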
[10] = system: Human papillomavirus type 1a E7 protein (residues 1-88); assay: HPV1a E7 small-molecule binders, primary screen, biochemical, small-molecule microarray, residues 1-88, 635 nm (AID 1129); conditions: small-molecule microarray binding, fluorescence 635 nm; higher = more signal
[11] = target: Focal adhesion kinase 1 (Homo sapiens) (UniProt Q05397); assay: PTK2 protein binding on printed compound slides – biochemical, small-molecule microarray, 635/667 nm fluorescence, BSA, DTT, primary screen (AID 1130); conditions: 635 nm fluorescence, higher = more signal;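 further: composite of spot emission at 667 nm and signal to noise over triplicate slides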
Chain of Focal adhesion kinase 1 (Homo sapiens) (Q05397 whole entry, looked up): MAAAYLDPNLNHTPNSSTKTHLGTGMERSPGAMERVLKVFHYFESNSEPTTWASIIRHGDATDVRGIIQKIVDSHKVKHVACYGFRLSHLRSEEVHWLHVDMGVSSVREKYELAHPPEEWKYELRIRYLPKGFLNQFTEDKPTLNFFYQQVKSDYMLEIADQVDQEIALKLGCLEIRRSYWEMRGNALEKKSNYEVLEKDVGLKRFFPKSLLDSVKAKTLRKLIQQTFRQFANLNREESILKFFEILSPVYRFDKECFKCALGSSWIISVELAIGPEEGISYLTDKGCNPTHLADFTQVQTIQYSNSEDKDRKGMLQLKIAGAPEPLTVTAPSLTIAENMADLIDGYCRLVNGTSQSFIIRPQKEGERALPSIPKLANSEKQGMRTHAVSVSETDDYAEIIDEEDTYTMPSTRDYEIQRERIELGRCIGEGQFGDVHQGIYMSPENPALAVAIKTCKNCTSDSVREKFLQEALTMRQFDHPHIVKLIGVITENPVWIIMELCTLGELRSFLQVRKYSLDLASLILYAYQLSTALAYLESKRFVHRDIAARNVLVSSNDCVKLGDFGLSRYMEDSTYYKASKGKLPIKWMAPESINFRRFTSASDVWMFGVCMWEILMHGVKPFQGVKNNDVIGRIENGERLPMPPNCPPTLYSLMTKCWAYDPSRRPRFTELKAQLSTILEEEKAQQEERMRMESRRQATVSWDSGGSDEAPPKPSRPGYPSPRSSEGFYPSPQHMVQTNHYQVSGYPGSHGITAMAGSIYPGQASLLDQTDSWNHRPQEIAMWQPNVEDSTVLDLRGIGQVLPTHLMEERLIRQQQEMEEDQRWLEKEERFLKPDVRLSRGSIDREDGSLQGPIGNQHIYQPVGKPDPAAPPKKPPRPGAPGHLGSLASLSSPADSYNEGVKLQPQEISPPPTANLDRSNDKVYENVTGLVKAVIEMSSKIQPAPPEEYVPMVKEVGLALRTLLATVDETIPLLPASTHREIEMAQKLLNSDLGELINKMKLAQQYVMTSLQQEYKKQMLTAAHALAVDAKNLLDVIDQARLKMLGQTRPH

[12] = system: Fibrinogen (Alexa647-labelled); assay: Alexa647-fibrinogen binding to printed small molecules – biochemical, small-molecule microarray, 635/667 nm fluorescence, artefact control for SMM control-protein annotation, profiling panel (AID 1131); conditions: fibrinogen-A647 binding fluorescence, higher = more signal;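 further: z-score merges 667 nm fluorescence with per-spot signal-to-noise over triplicate slides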
[13] = target: Follistatin (Homo sapiens) (UniProt P19883); assay: FST protein binding to printed compounds – biochemical, small-molecule microarray, 635/667 nm fluorescence, primary screen (AID 1132); conditions: 635 nm fluorescence, higher = more signal
Chain of Follistatin (Homo sapiens) (P19883 whole entry, looked up): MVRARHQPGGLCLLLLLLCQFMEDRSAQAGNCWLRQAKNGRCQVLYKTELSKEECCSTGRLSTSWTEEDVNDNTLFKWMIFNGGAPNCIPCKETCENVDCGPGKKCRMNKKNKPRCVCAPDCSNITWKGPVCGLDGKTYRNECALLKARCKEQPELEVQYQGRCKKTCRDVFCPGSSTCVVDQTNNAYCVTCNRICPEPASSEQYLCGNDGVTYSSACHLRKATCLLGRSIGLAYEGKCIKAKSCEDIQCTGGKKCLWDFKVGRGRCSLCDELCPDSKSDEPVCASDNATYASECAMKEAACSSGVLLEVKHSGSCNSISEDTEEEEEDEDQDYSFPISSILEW

[14] = target: Fibroblast growth factor 2 (Homo sapiens) (UniProt P09038); assay: basic fibroblast growth factor binding to printed compounds – biochemical, small-molecule microarray, 635/667 nm fluorescence, primary screen (AID 1133); conditions: FGF2, fluorescence 635/667, higher = more signal
Chain of Fibroblast growth factor 2 (Homo sapiens) (P09038 whole entry, looked up): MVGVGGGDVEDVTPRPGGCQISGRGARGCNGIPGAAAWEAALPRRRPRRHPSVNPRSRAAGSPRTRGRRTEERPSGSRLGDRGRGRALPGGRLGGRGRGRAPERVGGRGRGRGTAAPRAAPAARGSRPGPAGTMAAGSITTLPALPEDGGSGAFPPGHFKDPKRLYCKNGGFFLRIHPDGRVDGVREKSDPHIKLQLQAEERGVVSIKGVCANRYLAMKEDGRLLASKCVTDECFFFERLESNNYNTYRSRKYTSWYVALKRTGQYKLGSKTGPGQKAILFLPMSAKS

[15] = JC-1 mitochondrial potential readout, lung cancer cells – cell-based, A549, JC-1 fluorescence, basal, 24 h, 100 nL, profiling panel (AID 1138); conditions: higher = more signal;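 further: A549 lung adenocarcinoma cells under basal conditions with no added stimulus; test concentration not given here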
Lefty1 = Lefty1 protein binding to printed compounds – biochemical, small-molecule microarray, 635/667 nm fluorescence, primary screen (AID 1139); conditions: fluorescence 635/667, higher = more signal
[16] = system: wheat germ agglutinin (Triticum aestivum), Alexa647-labelled; assay: Alexa647-WGA lectin binding to printed small molecules – biochemical, small-molecule microarray, 635/667 nm fluorescence, artefact control for SMM control-protein annotation, profiling panel (AID 1140); conditions: WGA-A647 binding, 635 nm fluorescence, higher = more signal;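 further: score merges 667 nm feature emission with signal to noise over triplicate slides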
[17] = target: Luciferin 4-monooxygenase (Photinus pyralis) (UniProt P08659); assay: inhibition of purified Photinus pyralis luciferase – biochemical, luminescence, purified enzyme, 2006 set, primary screen (AID 1141); conditions: purified firefly luciferase, SteadyGlo luminescence, 30 min; higher = more signal, called active from +8 up or from −8 down;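 further: cell-free assay with purified firefly luciferase at 100 ng per well in PBS; test concentration not given here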
Chain of Luciferin 4-monooxygenase (Photinus pyralis) (P08659 whole entry, looked up): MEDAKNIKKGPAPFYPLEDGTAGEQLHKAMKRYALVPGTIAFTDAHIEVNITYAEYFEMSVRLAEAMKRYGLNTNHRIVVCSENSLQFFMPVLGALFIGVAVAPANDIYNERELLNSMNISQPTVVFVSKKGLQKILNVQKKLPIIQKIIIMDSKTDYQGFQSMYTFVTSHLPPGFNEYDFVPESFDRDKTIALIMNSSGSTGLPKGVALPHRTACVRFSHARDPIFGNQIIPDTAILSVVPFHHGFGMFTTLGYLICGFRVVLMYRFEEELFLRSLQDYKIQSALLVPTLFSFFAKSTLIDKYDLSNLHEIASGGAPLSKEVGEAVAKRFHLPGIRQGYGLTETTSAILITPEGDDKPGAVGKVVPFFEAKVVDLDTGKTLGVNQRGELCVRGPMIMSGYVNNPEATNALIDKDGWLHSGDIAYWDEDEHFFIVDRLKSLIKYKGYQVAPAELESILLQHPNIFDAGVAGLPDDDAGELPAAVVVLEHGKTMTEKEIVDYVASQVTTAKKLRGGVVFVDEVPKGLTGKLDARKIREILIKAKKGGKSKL

Compound	composite z-score (Albumin (Bos taurus))	composite Z-score [1]	composite z-score [2]	composite z-score [3]	composite z-score [4]	composite z-score [5]	composite z-score [6]	composite z-score (Sam68 (KHDRBS1))	composite z-score [7]	composite z-score [8]	composite z-score [9]	composite z-score [10]	composite z-score [11]	composite z-score [12]	composite z-score [13]	composite z-score [14]	z-score [15]	composite z-score (Lefty1)	composite z-score [16]	z-score [17]
Cc1ccc([C@@H]2C[C@@H](Sc3ccccc3)[C@H](C(=O)O)CN2S(=O)(=O)c2ccc(C)cc2)cc1	0.26	-0.571 (inactive)	0.171	0.0019	0.726	2.89	0.986	1.29	-0.144	1.03	1.98	1.26	0.373	0.956	0.868	0.507	-1.42	0.589	1.14	1.88 (inactive)
CO[C@H]1O[C@H](CO)[C@@H](OC(=O)Nc2cccc(F)c2)[C@H](OC(=O)Nc2ccccc2)[C@@H]1OC(=O)Nc1ccccc1	0.875	0.311 (inactive)	0.138	0.003	0.555	2.54	1.02	1.3	-0.219	0.724	1.16	1.22	0.919	0.973	0.518	0.843	0.0874	-0.105	1.27	0.0107 (inactive)
Cc1ccccc1C(O)C1C=CC2C(=O)N(c3ccccc3)C(=O)C2N1Nc1ccc(C(C)C)cc1 (stereo not given)	0.868	0.403 (inactive)	0.344	-0.0983	0.304	2.1	0.68	1.15	-0.219	1.15	0.0147	1.14	0.655	0.997	1.02	-0.144	-0.504	0.383	0.882	-0.263 (inactive)
CC(=O)NCCCC[C@@H]1NC(=O)[C@@H]2C[C@H](C(=O)NCCCCCNC(=O)CS)[C@H](c3cccc(OCCO)c3)N2C1=O	-0.0839	0.648 (inactive)	-0.205	-0.159	-0.0086	-0.0704	-0.0909	0.254	1.05	0.241	2	-0.516	-0.612	-1.07	1.32	0.94	-0.763	1.1	0.0847	-0.125 (inactive)
C=C(C)[C@@H]1CC=C(C(O)C2C=CC3C(=O)N(C)C(=O)C3N2Nc2ccccc2)CC1 (stereo not given in full)	0.203	0.0898 (inactive)	0.15	-0.0617	0.372	0.491	0.201	0.838	1.38	0.183	-0.243	1.17	0.427	0.262	1.38	1.12	0.54	0.987	1.18	0.485 (inactive)
C=CCOC(=O)[C@H]1[C@@H]2C(=O)O[C@@H](c3ccccc3)[C@@H](c3ccccc3)N2[C@@H](c2ccc(OCCOC(=O)[C@H]3C[C@H]4C(=O)N[C@@H](CCCCNC(C)=O)C(=O)N4[C@H]3c3ccc(O)cc3)cc2)[C@]12C(=O)Nc1ccc(I)cc12	-0.0312	0.745 (inactive)	0.0876	-0.147	0.253	0.837	0.0563	1.22	1.25	1.09	0.748	0.885	0.169	0.332	1.35	1.46	-0.804	1.42	0.105	-2.16 (inactive)
CCOC(=O)C[C@H]1[C@H](OC(=O)c2ccc(-c3ccccc3)cc2)[C@@H](NC(=O)Cc2ccc(OC)cc2)c2cc(OCCCO)ccc2N1C(=O)c1ccccc1	0.167	0.0175 (inactive)	0.15	-0.135	-0.0516	0.614	-0.105	0.264	-0.348	0.0776	0.0013	-0.483	0.0865	0.44	0.349	0.0164	0.188	0.299	0.241	0.785 (inactive)
NCCCCCCNC(=O)[C@@H]1C[C@@H]2C(=O)NCC(=O)N2[C@@H]1c1ccc(O)cc1	0.741	0.706 (inactive)	-0.232	-0.124	0.4	0.738	0.0946	1.28	1.17	1.17	1.2	1.14	0.183	0.971	1.46	1.62	-0.614	1.63	0.846	1.14 (inactive)
C=CCC(OC(C)=O)[C@@H]1[C@@H](N(Cc2ccc(-c3cccc(C(F)(F)F)c3)o2)C(=O)c2ccc(C)cc2)c2cc(OCCCO)ccc2N1C(=O)Cc1ccc2ccccc2c1 (stereo not given in full)	-0.257	0.421 (inactive)	-0.0702	-0.153	-0.253	-0.275	-0.472	-2.05	0.264	-0.594	0.357	-1.49	0.0103	0.658	0.107	-0.358	0.71	-0.454	0.234	-0.453 (inactive)
O=C1O[C@H](c2ccccc2)[C@H](c2ccccc2)N2[C@H]1[C@@H](C(=O)N1CCCCCCC1)[C@]1(C(=O)Nc3ccc(C#CCCO)cc31)[C@H]2c1ccccc1OCCO	0.536	10.7 (active)	2.31	1.14	1.12	5.54	1.3	1.35	1.7	1.21	3.55	1.36	5.56	1.02	1.58	1.16	0.372	1.93	1.64	-1.35 (inactive)
COC(=O)[C@@]1(Cc2ccccc2)[C@H]2c3cc(C(=O)N4CCCC4)n(Cc4ccc(S(C)(=O)=O)cc4)c3C[C@H]2CN1C(=O)c1ccccc1	1.12	0.971 (inactive)	0.511	-0.173	0.902	1.92	0.559	1.29	-0.832	0.978	1.27	1.27	2.05	1	1.03	-0.771	0.687	-0.07	1.08	1.3 (inactive)

Reference: PubChem BioAssay
